The nature of assay [1]: CCTE_Shafer_MEA_dev_firing_rate_mean: CCTE's Neural Network Formation Assay for Mean Firing Rate, Shafer Lab (AID 2284031). A digest of the protocol: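 Spike frequency (spikes/recording length, averaged over active electrodes) was recorded on days 5, 7, 9 and 12 and collapsed to AUC; rat cortical cultures received compound continuously over 12 days of network development.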

Assay [2] can be described thus: CCTE_Shafer_MEA_dev_per_burst_spike_percent: CCTE's Neural Network Formation Assay for Percent of Spikes in a Burst, Shafer Lab (AID 2284032). A digest of the protocol: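 Value is trapezoidal AUC over recordings on days 5, 7, 9 and 12 of the well-mean fraction of spikes falling in single-electrode bursts; rat cortical cultures exposed continuously from plating, treatment renewed DIV 5 and 9, fitted downward against DMSO.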

The nature of assay [3]: CCTE_Shafer_MEA_dev_active_electrodes_number: CCTE's Neural Network Formation Assay for Number of Active Electrodes, Shafer Lab (AID 2284040; active = hit-call score of the fitted dose curve at least 0.9, where 1 is the maximum). A digest of the protocol:
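Counts electrodes per well firing at least 5 spikes/min, recorded on days 5, 7, 9 and 12 in rat cortical cultures dosed continuously from plating (treatment refreshed DIV 5, 9). Value is the area under the curve over recordings, fitted downward relative to DMSO.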

Assay [4] can be described thus: CCTE_Shafer_MEA_dev_burst_rate: CCTE's Neural Network Formation Assay for Burst Rate, Shafer Lab (AID 2284042). A digest of the protocol:
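Cells plated, treated day 0; recorded DIV 5, 7, 9, 12; fed and re-treated DIV 5, 9. Endpoint: bursts per recording time, active-electrode well mean, trapezoidal AUC, fitted in decreasing direction against DMSO baseline.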

Assay [5] in a line: CCTE_Shafer_MEA_dev_bursting_electrodes_number: CCTE's Neural Network Formation Assay for Number of Bursting Electrodes, Shafer Lab (AID 2284043; active = hit-call score of the fitted dose curve at least 0.9, where 1 is the maximum). The procedure, abridged: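 Number of electrodes reaching ≥1 burst every 2 min was recorded at DIV 5, 7, 9 and 12 and collapsed as trapezoidal area under the curve. Cultures were rat cortical neurons on MEA plates, dosed continuously from plating with medium and treatment refreshed on DIV 5 and 9.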

Assay [6] can be described thus: CCTE_Shafer_MEA_dev_burst_duration_mean: CCTE's Neural Network Formation Assay for Mean Burst Duration, Shafer Lab (AID 2284045). A digest of the protocol: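 Mean single-electrode burst duration (first to last spike), averaged over bursting electrodes per well, then integrated as area-under-curve across recordings at days 5, 7, 9 and 12. Rat cortical cultures on MEAs, compound present from plating, refreshed at feeds.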

Assay [7] can be described thus: CCTE_Shafer_MEA_dev_interburst_interval_mean: CCTE's Neural Network Formation Assay for Mean Interburst Interval, Shafer Lab (AID 2284046).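 Note: curve fitted for decrease in interburst interval relative to DMSO.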 The procedure, abridged: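 Developing rat cortical networks on 48-well MEAs receive compound from the day of plating. Burst intervals from each active electrode are averaged per well, and AUC over the recording days is fitted in the negative direction against DMSO.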

A short description of assay [8]: CCTE_Shafer_MEA_dev_inter_network_spike_interval_mean: CCTE's Neural Network Formation Assay for Mean Inter-network Spike Interval, Shafer Lab (AID 2284047). A digest of the protocol: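 Rat cortical cultures, 1.5 x 10^5 cells/well on 48-well MEA plates; continuous exposure days 0–12, medium and compound refreshed DIV 5, 9. Mean time between consecutive network-spike peaks; AUC across DIV 5/7/9/12; DMSO baseline, negative fitting direction.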

The nature of assay [9]: CCTE_Shafer_MEA_dev_network_spike_number: CCTE's Neural Network Formation Assay for Number of Network Spikes, Shafer Lab (AID 2284048).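 Note: synchronized bursts across electrodes counted on days 5 7 9 12 and integrated as AUC.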 The procedure, abridged: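 Number of network spikes (coordinated firing across electrodes) recorded on days 5, 7, 9 and 12 and summarised as area under the curve. Rat cortical cultures on MEA, continuous compound exposure with full medium/treatment exchange at DIV 5 and 9.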

Assay [10] in a line: CCTE_Shafer_MEA_dev_network_spike_peak: CCTE's Neural Network Formation Assay for Mean Number of Electrodes in Network Spike, Shafer Lab (AID 2284049).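 Note: fitted for loss of signal meaning fewer electrodes in network spikes than DMSO.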 The procedure, abridged: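 Rat cortical primary culture, 1.5 x 10^5 cells/well, 48-well MEA (16 electrodes/well). Dosing day 0 through DIV 12, full media/compound exchange DIV 5, 9. AxIS adaptive spike detection; AUC over days 5/7/9/12; loss-of-signal vs DMSO.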

Assay [11] can be described thus: CCTE_Shafer_MEA_dev_spike_duration_mean: CCTE's Neural Network Formation Assay for Mean Spike Duration, Shafer Lab (AID 2284051). A digest of the protocol:
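Readout is the average length of network spikes, clustered firing across electrodes, summed over DIV 5, 7, 9 and 12 as area under the curve. Neurons from rat cortex developed networks on MEA plates under continuous 12-day exposure.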

A short description of assay [12]: CCTE_Shafer_MEA_dev_network_spike_duration_std: CCTE's Neural Network Formation Assay for Standard Deviation of Network Spike Duration, Shafer Lab (AID 2284052).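 Note: hits are decreases in network spike duration SD versus DMSO vehicle.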 A digest of the protocol:
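Read-out is the trapezoidal area-under-the-curve across recordings made on days 5, 7, 9 and 12, fitted in the negative direction against DMSO baseline. Neurons were primary rat cortical cells treated from day 0, with treatment renewed at each feed.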

Assay [13] can be described thus: CCTE_Shafer_MEA_dev_per_network_spike_spike_number_mean: CCTE's Neural Network Formation Assay for Mean Number of Spikes in a Network Spike, Shafer Lab (AID 2284053). The procedure, abridged:
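Continuous twelve-day exposure of developing rat cortical networks grown over 16 microelectrodes per well; spontaneous firing is captured at four time points, and the per-network-spike spike number is integrated over development by trapezoidal AUC.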

Assay [14] can be described thus: CCTE_Shafer_MEA_dev_per_network_spike_spike_percent: CCTE's Neural Network Formation Assay for Percent of Spikes in a Network Spike, Shafer Lab (AID 2284054). A digest of the protocol: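 Metric: fraction of spikes falling in a 0.05 s window at network-spike peaks. Recordings were made on days 5, 7, 9 and 12 and collapsed by trapezoidal AUC. Cultures were rat cortical neurons on MEA plates, dosed continuously from plating, re-dosed at media changes.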

A short description of assay [15]: CCTE_Shafer_MEA_dev_LDH: CCTE's Lactate Dehydrogenase Assay for Cytotoxicity in the Neural Network Formation Assay, Shafer Lab (AID 2284068; active = hit-call score of the fitted dose curve at least 0.9, where 1 is the maximum;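 note: exposure for twelve days from plating with re-dosing on DIV 5 and 9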). The procedure, abridged:
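Cytotoxicity companion to network-formation recordings: rat cortical neurons received compound over 12 days of development, re-dosed at DIV 5 and 9 feeds. Viability was inferred from LDH enzyme activity relative to DMSO.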

Assay [16] is described as follows: CCTE_Shafer_MEA_dev_AB: CCTE's Alamar Blue Assay for Cytotoxicity in the Neural Network Formation Assay, Shafer Lab (AID 2284083; active = hit-call score of the fitted dose curve at least 0.9, where 1 is the maximum;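 note: resazurin reduction fluorescence as viability of cultured neurons; twelve days of exposure from plating with re-dosing on DIV 5 and 9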). The procedure, abridged:
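Fluorescent resazurin reduction serves as the viability read-out, with DMSO as negative control and baseline. Cells were primary rat cortical neurons grown on MEA plates and dosed from day 0 to day 12, treatment renewed on DIV 5 and 9.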

Assay [17] is described as follows: CCTE_Shafer_MEA_dev_mutual_information_norm: CCTE's Neural Network Formation Assay for Mutual Information Normalization, Shafer Lab (AID 2284091). A digest of the protocol: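 Shared information across electrodes, tracked on days 5, 7, 9 and 12 of network development and collapsed as trapezoidal area under the curve. Rat cortical cultures were treated continuously from plating, with treatment renewed at feeds on DIV 5 and 9; DMSO baseline, negative-direction fit.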

Assay [18] is described as follows: IUF_NPC1a_proliferation_area_72hr: Leibniz Research Institute for Environmental Medicine (IUF) 72-hour Neural Progenitor Cell Proliferation Area Assay (NPC1a) (AID 2284208). A digest of the protocol: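 Read-out: increase in sphere area over 72 h by automated phase-contrast imaging, fitted in positive direction versus DMSO baseline. One hNPC sphere (0.25-0.35 mm) per well in EGF/FGF medium; growth-factor withdrawal served as positive control.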

Assay [19] is described as follows: IUF_NPC1_viability_72hr: Viability Assessment at 72 hours in the Leibniz Research Institute for Environmental Medicine (IUF) Neural Progenitor Cell Proliferation Assay (NPC1) (AID 2284209). A digest of the protocol:
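Viability was measured by resazurin-to-resorufin fluorescence (alamar blue) after 72 h of continuous exposure without compound renewal. Each well held one hNPC sphere (gestational week 16-19 fetal cortex, 0.25-0.35 mm) cultured in EGF/FGF proliferation medium at 37C and pH 7.2-7.6.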

A short description of assay [20]: CCTE_Mundy_HCI_Cortical_Synap_Neur_Matur_NeuriteSpotCountPerNeuriteLength: CCTE's Synaptogenesis and Neurite Maturation Assay in rat cortical cells for Neurite Spot Count per Neurite Length, Mundy Lab (AID 2284210). A digest of the protocol:
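Synaptophysin spots per unit neurite length, measured by automated imaging of MAP2/synaptophysin/Hoechst-stained neurons. Cultures from rat cortex received chemical at DIV 7 with media change through DIV 12; glial growth arrested by AraC at DIV 5; DMSO baseline.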

A short description of assay [21]: CCTE_Mundy_HCI_Cortical_Synap_Neur_Matur_BPCount: CCTE's Synaptogenesis and Neurite Maturation Assay in rat cortical cells for Branch Point Count, Mundy Lab (AID 2284211). A digest of the protocol: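 HCI read-out of branch points from MAP2/synaptophysin/Hoechst immunofluorescence; rat cortical cultures, AraC DIV 5, dosing DIV 7, fixed DIV 12; fit in positive direction vs DMSO baseline.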

Assay [22] in a line: CCTE_Mundy_HCI_Cortical_NOG_NeuriteCount: CCTE's Neurite Outgrowth Assay in rat cortical cells for Neurite Count, Mundy Lab (AID 2284212).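 Note: cells fixed about two days after chemical exposure began.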 A digest of the protocol: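 Rat cortical primary cells; compound added 2 h post-plating, 1/10 dilution of working solution. Anti-betaIII-tubulin/AF488 ICC; ArrayScan neurite count vs DMSO.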
A short description of assay [23]: CCTE_Mundy_HCI_Cortical_NOG_NeuriteLength: CCTE's Neurite Outgrowth Assay in rat cortical cells for Neurite Length, Mundy Lab (AID 2284213).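 Note: neurites imaged about 48 to 50 h after chemical exposure began.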 A digest of the protocol:
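First, rat primary cortical cells were plated and, 2 h later, given test chemical as a 1/10 dilution. Finally, βIII-tubulin immunostaining enabled automated imaging of neurite length.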

Molecules are shown by their SMILES. Inconclusive results are not listed. Active and inactive are the calls of the source. Rule for the calls, unless noted: active = hit-call score of the fitted dose curve at least 0.9, where 1 is the maximum; inactive = score below 0.9.

As for `CCOP(=O)(OCC)SCSCC`, the molecule was called inactive in [1], in assay [2], in assay [3], in assay [4], in assay [5] and in assay [6]. Also, the molecule was called inactive in [7], in assay [8], in assay [9], in assay [11], in assay [12] and in assay [13]. Besides, the molecule was classed as inactive in [15], in assay [16], in assay [17], in assay [18], in [19] and in [20]. Further, in assay [21], the molecule was called inactive. The AC50 was 49.8 µM (active) in assay [10], 90.9 µM (active) in assay [14], 78.6 µM (active) in [22] and 78.3 µM (active) in [23].

The record behind these values is PubChem BioAssay (EPA / NIEHS).
